Measured values reported in PubChem BioAssay AID1159580 (chemical genetic matrix, 2015).
“And” between values parts separate entries of the source, which are not always exact repeats. Equal values may be shown once. Hit rate of the full screen: of about 5,500 compounds, about 2,000 (36%) were called active. Not shown: some 18% with an inconclusive outcome. Rule as the data show it: active = normalized growth mostly below about 0.91 (no sharp cut-off); inconclusive = no clear call, values can overlap the other calls; inactive = mostly above about 0.92. This is one part of the list.

Experiment: chemical genetic growth profiling, strain panel (AID 1159580);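 also: tested at 20 µM; growth read once vehicle control cultures reached saturation at 30 °C; 1 = growth at the plate median or of vehicle wells; lower values mean less growth of the strain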
Conditions: S. cerevisiae deletion strains, growth OD

Measured: normalized growth

C=C1[C@H]2CC[C@@]3(C)[C@H](c4ccoc4)OC(=O)C[C@]13O[C@H]1C[C@H](O)C(C)(C)[C@H](CC(=O)OC)[C@]12C
inactive: locus YAL021C, strain ccr4, stronger effect = lower value 0.998 | locus YAL026C, strain drs2, stronger effect = lower value 1.05 | locus YAL030W, strain snc1, stronger effect = lower value 1.02 | locus YBL061C, strain skt5, stronger effect = lower value 1.02 | locus YBR009C, strain hhf1, stronger effect = lower value 1.01 | locus YBR021W, strain FUR4, stronger effect = lower value 0.985 | locus YBR023C, strain chs3, stronger effect = lower value 1.01 | locus YBR171W, strain sec66, stronger effect = lower value 1.02 | locus YBR229C, strain ROT2, stronger effect = lower value 0.999 | locus YBR231C, strain swc5, stronger effect = lower value 1.04 | locus YBR279W, strain paf1, stronger effect = lower value 1.02 | locus YCL011C, strain gbp2, stronger effect = lower value 1.01 | locus YCL016C, strain dcc1, stronger effect = lower value 1 | locus YCL029C, strain bik1, stronger effect = lower value 1.01 | locus YCL061C, strain MRC1, stronger effect = lower value 1.03 | locus YCL069W, strain vba3, stronger effect = lower value 1.02 | locus YCR088W, strain abp1, stronger effect = lower value 1.02 | locus YDL005C, strain med2, stronger effect = lower value 1.02 | locus YDL035C, strain GPR1, stronger effect = lower value 1 | locus YDL040C, strain nat1, stronger effect = lower value 1.02 | locus YDL074C, strain BRE1, stronger effect = lower value 0.99 | locus YDL101C, strain DUN1, stronger effect = lower value 1 | locus YDL134C, strain PPH21, stronger effect = lower value 1 | locus YDL185W, strain tfp1, stronger effect = lower value 1.03 | locus YDL192W, strain arf1, stronger effect = lower value 1.02 | locus YDR001C, strain nth1, stronger effect = lower value 1.02 | locus YDR069C, strain doa4, stronger effect = lower value 1.03 | locus YDR101C, strain arx1, stronger effect = lower value 1.01 | locus YDR137W, strain rgp1, stronger effect = lower value 0.975 | locus YDR159W, strain sac3, stronger effect = lower value 1.04 | locus YDR162C, strain NBP2, stronger effect = lower value 1.01 | locus YDR195W, strain ref2 1.03 | locus YDR297W, strain sur2, stronger effect = lower value 1.03 | locus YDR318W, strain mcm21, stronger effect = lower value 1.02 | locus YDR334W, strain swr1, stronger effect = lower value 1.02 | locus YDR335W, strain msn5, stronger effect = lower value 1.02 | locus YDR388W, stronger effect = lower value 1.02 | locus YDR392W, strain spt3, stronger effect = lower value 0.927 | locus YDR502C, strain sam2, stronger effect = lower value 1.02 | locus YEL003W, strain gim4, stronger effect = lower value 1.03 | locus YEL037C, strain rad23, stronger effect = lower value 1.01 | locus YEL061C, strain CIN8 (second series), stronger effect = lower value 1.02 | locus YEL061C, strain CIN8, stronger effect = lower value 0.998 | locus YER015W, strain faa2, stronger effect = lower value 1.03 | locus YER016W, strain bim1, stronger effect = lower value 1.02 | locus YER110C, stronger effect = lower value 1.02 | locus YER111C, strain swi4, stronger effect = lower value 1.03 | locus YER155C, strain BEM2 (second series), stronger effect = lower value 1.04 | locus YER155C, strain BEM2, stronger effect = lower value 1 | locus YER167W, strain BCK2, stronger effect = lower value 1 | locus YFR010W, strain ubp6, stronger effect = lower value 1.04 | locus YGL078C, strain dbp3, stronger effect = lower value 1.02 | locus YGL086W, strain mad1, stronger effect = lower value 1 | locus YGL167C, strain pmr1, stronger effect = lower value 1.02 | locus YGL173C, strain kem1, stronger effect = lower value 1.04 | locus YGL227W, strain vid30, stronger effect = lower value 1.03 | locus YGL240W, strain doc1, stronger effect = lower value 1.02 | locus YGL248W, strain PDE1, stronger effect = lower value 0.999 | locus YGL253W, strain hxk2, stronger effect = lower value 1.03 | locus YGR078C, strain PAC10, stronger effect = lower value 0.999 | locus YGR135W, strain pre9, stronger effect = lower value 1.02 | locus YGR252W, strain gcn5, stronger effect = lower value 1.02 | locus YHR013C, strain ard1, stronger effect = lower value 1 | locus YHR027C, strain rpn1, stronger effect = lower value 1.02 | locus YHR030C, strain SLT2, stronger effect = lower value 0.986 | locus YHR079C, strain IRE1 (second series), stronger effect = lower value 1.02 | locus YHR079C, strain IRE1, stronger effect = lower value 0.977 | locus YHR094C, strain hxt1, stronger effect = lower value 1.02 | locus YHR129C, strain ARP1, stronger effect = lower value 1.01 | locus YHR142W, strain chs7, stronger effect = lower value 1.01 | locus YHR200W, strain rpn10, stronger effect = lower value 1 | locus YIL066C, strain RNR3, stronger effect = lower value 1.01 | locus YIL073C, strain SPO22, stronger effect = lower value 1.07 | locus YIL125W, strain kgd1, stronger effect = lower value 1.01 | locus YIR030C, strain dcg1, stronger effect = lower value 1.02 | locus YJL092W, strain hpr5, stronger effect = lower value 1.03 | locus YJL095W, strain BCK1 (second series), stronger effect = lower value 1.02 | locus YJL095W, strain BCK1, stronger effect = lower value 1 and 0.979 | locus YJL115W, strain asf1, stronger effect = lower value 1.02 | locus YJL129C, strain trk1, stronger effect = lower value 1.02 | locus YJL134W, strain LCB3, stronger effect = lower value 1.01 | locus YJL154C, strain vps35, stronger effect = lower value 1.02 | locus YJL164C, strain tpk1, stronger effect = lower value 1 | locus YJL166W, strain qcr8, stronger effect = lower value 1.03 | locus YJL168C, strain set2, stronger effect = lower value 1.02 | locus YJL187C, strain SWE1 (second series), stronger effect = lower value 1 | locus YJR043C, strain POL32, stronger effect = lower value 0.991
